Several values for one entry are separate records, joined by “and”; a condition that tells them apart may be missing. Equal values may be shown once. The panel holds about 79,000 compounds, 15% with a hit somewhere; the sample as a whole holds those more often. Activity calls are given as the source filed them. Cut-off read from the data, not from the text of the source: active = growth inhibition above about 70%; inactive = the rest.
Assay: NCI Yeast Anticancer Drug Screen. Data for the sgs1 mgt1 strain (AID 161);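 note: 0% = growth of cultures given vehicle only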
Details: S. cerevisiae sgs1 mgt1 strain, at 50.0 µM, active compounds read high
Outline: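 Compounds are added to genetically altered yeast, and growth is compared with cultures given vehicle alone to give percent inhibition.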

Compound | growth inhibition
CCCCCCCCCCCOP(=O)(OCC)OCC | 99.8% (active)
CN1C[C@H]2[C@@H](C1=O)[C@H](c1ccccc1)ON2C | -34% (inactive)
Cc1cc(NC(=O)CCc2ccc(N3C(N)=NC(N)=NC3(C)C)cc2Cl)ccc1S(=O)(=O)F | 94.7% (active)
CN1CCc2cc3c(cc2C1)OCO3 | -12.9% (inactive) and 8.55% (inactive)
O=C1NC(=O)C(CCC(=O)c2ccc3ccccc3c2)C(=O)N1 | -57.6% (inactive)
CN(C)C(=O)Oc1c(Cl)cccc1Cl | 5.65% (inactive)
COC1=CC(=O)OC(CCc2ccccc2)C1 (stereo not given) | -1.9% (inactive)
CC([NH-])C(=O)O.CC([NH-])C(=O)O.[Cu+2] (stereo not given) | 15.6% (inactive)
CC(O)C[N+](=O)[O-] (stereo not given) | -4.6% (inactive)
Cc1ccc(SP(=S)(Sc2ccc(C)cc2)Sc2ccc(C)cc2)cc1 | -4.15% (inactive)
O=[As](O)(O)c1cc(F)ccc1F | -11.4% (inactive)
Nc1cc(C(=O)O)ccc1O.[Cl][Sn][Cl] | -6.4% (inactive)
O=C(/C=C/c1ccccc1)Nc1ccc(Cl)cc1C(=O)c1ccccc1 | 7.6% (inactive)
Oc1cc(Cl)c(O)c(Cl)c1 | 4.15% (inactive)
CC(CCF)C(N)C(=O)O (stereo not given) | 28.9% (inactive) and -9.4% (inactive)
COc1ccc([N+](=O)[O-])cc1N=Cc1ccc(N(CCCl)CCCl)cc1C | 52.2% (inactive)
O=[N+]([O-])c1ncccc1NCCN1CCCC1 | -15.8% (inactive)
C[N+](C)(C)CC1CCCCC1=O (stereo not given) | 17.9% (inactive)
C[N+]1(CCCl)CCc2cc([N+](=O)[O-])ccc2C1 (stereo not given) | -24.9% (inactive)
CC[As](=O)(O)c1ccc(I)cc1 | -1.95% (inactive)

Compound | growth inhibition
Cc1cc(Cl)ccc1NC(=O)/C(CC(=O)CC(c1ccccc1)c1c(O)c2ccccc2oc1=O)=N\O (stereo not given) | 3.05% (inactive)
CP(C)C.[Ag][I] | -0.15% (inactive)
COC1CC(OC2C(C)OC(OC3C(C)OC(OC4C(C)OC(O[C@H]5CC[C@@]6(C)C(=CC[C@]7(O)[C@@H]6C[C@@H](OC(C)=O)[C@@]6(C)[C@]7(O)CC[C@@]6(O)C(C)=O)C5)CC4OC)CC3OC)CC2OC)OC(C)C1O (stereo not given in full) | -9.55% (inactive)
O=S(=O)(c1ccccc1)N1C2CCCC21 (stereo not given) | 7.05% (inactive)
CCNCCC1(CC)C(=O)NC(=O)NC1=O | -27.4% (inactive)
Cc1cccc(C(=O)[O][Pb]([CH3])([CH3])[CH3])c1 | 21% (inactive)
CC(=O)C(C(C)=O)C(=O)c1ccc([N+](=O)[O-])cc1.[Cr] | 6.3% (inactive)
[N-]=[N+]=NC1C2CC3CC(C2)CC1C3 (stereo not given) | -7.2% (inactive)
C[N+]1(C)CCN(c2ccccc2)CC1 | -12.5% (inactive)
OC(COc1cccc2ccccc12)CN(CCCl)CCCl (stereo not given) | -5.6% (inactive)
CCOC(=O)C(C(=O)OCC)c1ccccc1 | 11.7% (inactive) and 11.1% (inactive)
CCCC[As](CCCC)SC1OC(COC(C)=O)C(OC(C)=O)C(OC(C)=O)C1OC(C)=O (stereo not given) | 98.8% (active)
CCCCOC1OCN(C2CCCCC2)CC1(C)C (stereo not given) | 27.5% (inactive)
c1ccc2c(c1)sc1sc3c([n+]12)CCCC3 | -5.3% (inactive)
COC1OC2COc3ccccc3OC2C(N=C(N)N[N+](=O)[O-])C1OS (stereo not given) | 2.15% (inactive)
CC(C)OP(=O)(OC(C)C)C(C(F)(F)F)C(F)(F)F | 19% (inactive)
NCCCP(c1ccccc1)c1ccccc1 | -5.65% (inactive)
CC(NC1=NCCO1)c1cccs1 (stereo not given) | -20.1% (inactive)
CC1CN(C2CCCCC2)CO1 (stereo not given) | 0.8% (inactive)
CCOP(=O)(OCC)Oc1ccc([N+](=O)[O-])c(CC)c1 | -0.3% (inactive)
